# From PubChem
# Compounds with a hit are over-represented: about 0.95% of the library has one in this group of screens.
# Giardia FBPA inh-1: qHTS Assay for Inhibitors of Fructose-1,6-bisphosphate Aldolase from Giardia Lamblia; A8B2U2; purified Giardia FBPA; Potency, µM (doses to about 59.6 µM), actives largely listed as inhibitors; actives 0.71% (n = 290,000); AID 2451, 2010; note: nearly all actives have a fitted effect of over 55% in size
# Target sequence (A8B2U2 whole entry, looked up): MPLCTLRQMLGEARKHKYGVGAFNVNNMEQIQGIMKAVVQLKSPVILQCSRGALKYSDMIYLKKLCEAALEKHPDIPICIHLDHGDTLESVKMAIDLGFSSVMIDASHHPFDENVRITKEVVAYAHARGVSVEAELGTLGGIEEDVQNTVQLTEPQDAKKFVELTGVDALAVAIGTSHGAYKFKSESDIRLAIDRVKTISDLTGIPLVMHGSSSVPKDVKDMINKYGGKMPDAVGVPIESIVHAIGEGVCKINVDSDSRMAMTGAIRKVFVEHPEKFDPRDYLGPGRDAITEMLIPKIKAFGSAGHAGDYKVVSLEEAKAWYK
#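 Giardia FBPA (40 nM reagent) was preincubated 10 min at RT with compound (up to 57.5 uM final), then substrate plus GAPDH/TPI/NAD/arsenate coupling system with diaphorase/resazurin was added; resorufin fluorescence (525/598 nm) was read after 20 min.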
# RE007 growth inh: qHTS Assay for Inhibitors of the HIV-1 protein Vpr. S. pombe RE007 Vpr strain, BacTiter-Glo ATP luminescence, 24 h. Potency, µM (titrated, usually from 92.2 µM), most hits filed as inhibitors. actives 0.21% (n = 360,000); active = well fitted falling curve with a large enough effect; inconclusive = small, poorly fitted or top-dose-only effect; inactive = no such curve, though single readings can be large or run the other way; note: nearly all actives have a fitted effect of over 50% in size
#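 Fission yeast strain RE007, carrying one chromosomally integrated HIV-1 vpr copy, was seeded at OD 0.01 in PMG+AL medium with 23 nL pinned compound. After 24 h at 30 °C and 99% humidity, viability was read by BacTiter-Glo luminescence.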
# TbPYK inhibitor: qHTS of Trypanosoma Brucei Inhibitors; pyruvate kinase (Trypanosoma brucei), Q57TT1; TbPYK enzyme, Kinase-Glo Plus ATP luminescence, 45 min; Potency, µM (titrated, usually from 76.8 µM), most hits filed as inhibitors; actives 0.12% (n = 410,000); AID 624173, 2012; note: nearly all actives have a fitted effect of over 50% in size
#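 Luminescence from Kinase-Glo Plus, added after a 45-minute room-temperature reaction, served as the end-point read-out. The enzyme and substrate were preincubated with compound before ADP (130 uM final) initiated turnover. Concentration-effect curves came from normalized qHTS data.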
# LmPK inh: qHTS Assay for Inhibitors of Leishmania Mexicana Pyruvate Kinase (LmPK) | Q27686 | purified LmPK, Kinase-Glo ATP luminescence, 1 h | Potency, µM (highest dose often 57.5 µM), actives largely listed as inhibitors | actives 0.37% (n = 290,000) | AID 1721, 2009
#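 Pyruvate kinase activity monitored as ATP production (luciferase luminescence). Conditions: 0.1 nM enzyme, 0.5 mM PEP, 0.1 mM ADP, 1 h, RT; normalized against uninhibited and no-enzyme wells.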
# Giardia growth: qHTS Assay for Inhibitors of Fructose-1,6-bisphosphate Aldolase from Giardia Lamblia: Giardia lamblia growth inhibition. shares compounds with Giardia FBPA inh-1. Giardia lamblia trophozoite growth inhibition. Potency, µM (titrated, usually from 57.5 µM), usual class: inhibitors. actives 5% (n = 1,500). AID 2785, 2010;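 note: trophozoites exposed to compound for 48 h at 37 °C; nearly all actives have a fitted effect of over 70% in size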
# Mammal cell tox: qHTS Assay for Inhibitors of Fructose-1,6-bisphosphate Aldolase from Giardia Lamblia: Mammalian cellular toxicity. shares compounds with Giardia FBPA inh-1. mammalian cell viability counter-screen, qHTS. Potency, µM (doses to about 57.5 µM), usual class: inhibitors. actives 4% (n = 1,500). AID 2786, 2010;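 note: Chinese hamster ovary cells used as mammalian cytotoxicity surrogate; viability measured as cellular ATP by luminescence; compound exposure lasted 48 h before reading; nearly all actives have a fitted effect of over 60% in size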
# Giardia FBPA inh-2: qHTS Assay for Inhibitors of Fructose-1,6-bisphosphate Aldolase from Giardia Lamblia: Primary screen confirmation; shares compounds with Giardia FBPA inh-1; purified Giardia aldolase enzyme activity, qHTS; Potency, µM (highest dose often 57.5 µM), usual class: inhibitors; actives 5% (n = 1,500); AID 2787, 2010; note: nearly all actives have a fitted effect of over 45% in size
# Rabbit FBPA inh: qHTS Assay for Inhibitors of Fructose-1,6-bisphosphate Aldolase from Giardia Lamblia: Rabbit FBPA Selectivity; Rabbit muscle FBPA enzyme inhibition, selectivity counter-screen; actives 4% (n = 1,500); shares compounds with Giardia FBPA inh-1; AID 2794, 2010; Potency, µM (highest dose often 57.5 µM), hits mostly inhibitors; note: nearly all actives have a fitted effect of over 60% in size
# Target sequence (P00883 whole entry, looked up): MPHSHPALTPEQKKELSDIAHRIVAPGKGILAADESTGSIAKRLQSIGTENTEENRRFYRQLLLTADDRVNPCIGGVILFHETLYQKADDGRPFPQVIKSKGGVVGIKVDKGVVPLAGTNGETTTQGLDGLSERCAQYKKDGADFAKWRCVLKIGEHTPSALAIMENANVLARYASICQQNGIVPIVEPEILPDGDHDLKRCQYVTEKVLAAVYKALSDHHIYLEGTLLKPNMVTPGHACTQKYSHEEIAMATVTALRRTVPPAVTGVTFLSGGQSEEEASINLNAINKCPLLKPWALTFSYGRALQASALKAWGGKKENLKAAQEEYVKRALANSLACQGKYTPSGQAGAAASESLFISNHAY
# GAPDH coupling: qHTS Assay for Inhibitors of Fructose-1,6-bisphosphate Aldolase from Giardia Lamblia: Coupling assay counterscreen confirmation. shares compounds with Giardia FBPA inh-1. Potency, µM (top dose mostly 57.5 µM), hits mostly inhibitors. actives 6% (n = 1,500). AID 2795, 2010. GAPDH coupling enzyme counterscreen, biochemical, qHTS; note: nearly all actives have a fitted effect of over 55% in size
# A number is an active result; – = inactive; ? = inconclusive; · = not tested or not shown; [ ] = remark or other dose. Unless noted, calls come from the whole dose curve; as a rule, active = well fitted curve in the direction sought with a large enough effect; inconclusive = small, poorly fitted or top-dose-only effect, or another doubt; inactive = no such curve, though single readings can be large; an effect the other way counts as inactive or inconclusive.
SMILES,Giardia FBPA inh-1,RE007 growth inh,TbPYK inhibitor,LmPK inh,Giardia growth,Mammal cell tox,Giardia FBPA inh-2,Rabbit FBPA inh,GAPDH coupling
O=C(Nc1ccccc1F)c1nc(SCc2ccc(F)cc2)ncc1Cl,·,·,–,·,·,·,·,·,·
CSS(=O)(=O)c1cccc2cccnc12,17.7µM,–,?,–,–,–,–,?,?
Cc1nnc(NC(=O)CN2CCN(Cc3ccccc3Cl)CC2)s1,4.5µM,–,–,–,–[10.4 µM],–,–,–,–
Cc1ccc(N2C(=O)CC(Sc3ncccc3C(=O)O)C2=O)cc1 (stereo not given),–,–,–,–,·,·,·,·,·
C=CCc1cc(Cl)ccc1OCCN1CC(C)OC(C)C1 (stereo not given),18µM,–,–,–,–,–,–,–,–
COc1ccc(CCn2c(NN)nc3c2c(=O)[nH]c(=O)n3C)cc1,5µM,–,–,–,–[10.4 µM],–,32µM,?,25µM
Cc1ccc(S(=O)(=O)N2CCN(CCc3ccccc3)CC2)c(C)c1,20µM,–,–,–,–,–,–,–,–
CCc1ccc(C(=O)CSc2ncn[nH]2)cc1,?,–,?,–,·,·,·,·,·
COc1ccc(OC)c(NC(=O)C2C3CCC(C3=C(C)C)C2C(=O)O)c1 (stereo not given),3.5µM,–,–,–,–,–,?,?,?
Nc1c(CC(=O)O)cccc1C(=O)c1ccccc1,·,·,–,·,·,·,·,·,·
COc1cc(/C=C/C(=O)C2C(=O)C=C(C)OC2=O)cc(OC)c1O (stereo not given),?,–,–,–,·,·,·,·,·
Cc1ccc(NC(=S)NCC2CCN(C(C)c3ccccc3)C2)cc1 (stereo not given),?,–,–,–,·,·,·,·,·
Cc1ccccc1C(N)c1ccncc1 (stereo not given),14.1µM,–,–,–,–,–,–,–,–
CCOC(=O)c1ccc(NC(=O)CN(c2ccc(C)cc2)S(=O)(=O)c2c(C)noc2C)cc1,·,·,–,·,·,·,·,·,·
COc1cccc(CNC(=O)CCCn2c(=O)c3cccn3c3ccc(F)cc32)c1OC,·,·,–,·,·,·,·,·,·
Cc1ccc(OCCOCCN2CCN(C)CC2)c(C(C)(C)C)c1,13µM,–,–,–,–,–,–,–,–
NS(=O)(=O)c1ccc(-c2ccc(C=C3C(=O)NC(=S)NC3=O)o2)cc1,?,·,·,–,·,·,·,·,·
COc1cc(OC)c(OC)cc1CN1CCCC(C(=O)N2CCCC2)C1 (stereo not given),28µM,–,–,–,–,–,–,–,–
Fc1ccc(-c2n[nH]c(=S)n2/N=C/c2c[nH]c3ccccc23)cc1,–,–,–,–,·,·,·,·,·
Cc1ccc(S(=O)(=O)Nc2cc(C)cn(Cc3ccccc3)c2=O)cc1,12.6µM,–,–,–,?,–,?,?,31.6µM
O=C(Nc1nc(-c2ccccn2)cs1)c1cccc(-n2cnnn2)c1,5µM,–,–,–,?,32µM,–,–,–
COCc1cc(OC)nc(-c2csc(C)n2)n1,–,–,–,–,·,·,·,·,·
CCN(CC)CCCNC(=O)CN1C(=O)CCn2nc(-c3cn(C)c4ccccc34)cc21,·,·,–,·,·,·,·,·,·
Cc1oc(CSCCSCc2cc(C(=O)O)c(C)o2)cc1C(=O)O,14µM,–,–,–,–,–,–,–,–
COc1ccc(CCn2c(NN=C(C)C)nc3c2c(=O)[nH]c(=O)n3C)cc1,2.8µM,–,–,–,–,–,13µM,?,14µM
SMILES,Giardia FBPA inh-1,RE007 growth inh,TbPYK inhibitor,LmPK inh,Giardia growth,Mammal cell tox,Giardia FBPA inh-2,Rabbit FBPA inh,GAPDH coupling
O=C(O)CNC(=O)CC1S/C(=N/N=C2/NC(=O)CS2)NC1=O (stereo not given),18µM,–,–,–,?,–,–,–,–
COc1ccc(NC(=O)CSc2nc(-c3cc(OC)c(OC)c(OC)c3)[nH]c2-c2ccc(F)cc2)cc1,·,·,–,·,·,·,·,·,·
CC(CN1CCCC1)OC(=O)c1cccc(F)c1 (stereo not given),17.8µM,–,–,–,–[10.4 µM],–,–,–,–
CC1CCN(c2ccc(/C=N\Nc3nncn3N)cc2[N+](=O)[O-])CC1,11µM,–,–,–,11µM,–,?,–,?
Cc1ccc(S(=O)(=O)/N=C2\C=C(Nc3cccc(C(=O)O)c3)C(=O)c3ccccc32)c(C)c1,?,–,–,–,·,·,·,·,·
Nc1nc2c(s1)CCc1c-2cnn1-c1ccccc1,0.4µM,·,?,14µM,?,?,13µM,14µM,13µM
Cc1ccnc2nc(C(=O)Nc3nc(-c4ccccn4)cs3)nn12,16µM,–,–,–,?,–,–,–,–
O=C(CNCC1CCCO1)NCc1ccco1 (stereo not given),16µM,–,–,–,?,–,–,–,–
CCCCCCCCCC[N+](C)(C)CCCCCCCCCC,·,·,–,·,·,·,·,·,·
Cn1c(=O)c2ccccc2n2c(=S)[nH]nc12,16µM,–,–,–,–,–,–,–,–
CC1=NN(C(N)=S)C(=O)C1N=Nc1cccc(C(=O)O)c1 (stereo not given),?,–,–,–,–,–,–,–,–
O=C(NC(=S)N1CCCCC1)c1csc([N+](=O)[O-])c1,13µM,–,–,–,1µM,–,–,–,–
Cc1ccc(OCCCn2ccnc2)c([N+](=O)[O-])c1,–,–,–,–,·,·,·,·,·
C[C@@H](c1ccccc1)N1C(=O)[C@H]2[C@@H]3[C@H](O)[C@H](O)CC(=O)[C@H]3CC[C@H]2C1=O,–[12.9 µM],·,·,·,·,·,·,·,·
COc1ccc2c(c1)cc1c(=O)n(CC(=O)NCCCc3ccccc3)nc(C)n12,·,·,–,·,·,·,·,·,·
Cn1c(=O)[nH]c2cc(-c3noc(-c4ccc(Br)cc4)n3)ccc21,·,·,–,·,·,·,·,·,·
NC(=O)NC(=O)CC1S/C(=N/N=C/c2ccccc2)NC1=O (stereo not given),–,–,–,–,·,·,·,·,·
COc1ccccc1NS(=O)(=O)c1cc(NC(=O)c2sccc2C)ccc1N1CCCC1,14µM,–,?,–,–[10.4 µM],–,?,?,?
CC1(C)CC(Cc2nc(=S)[nH][nH]2)C(=O)O1 (stereo not given),6.3µM,–,–,–,–,–,–,–,–
CC(=O)/C(=N\Nc1ccccc1)Sc1nncn1C,3.5µM,–,?,–,–[10.4 µM],–,–,–,–
CCOc1ccc(C(=O)CCC(=O)NN2CCCCC2)cc1,·,–,–,·,·,·,·,·,·
COc1ccc(NC(=O)Cn2c(SCc3ccc(F)cc3)nc3cccnc32)c(OC)c1,·,·,–,·,·,·,·,·,·
CC(C)C[C@H](NC(=O)[C@@H]1CCCN1C(=O)[C@H](CO)NC(=O)[C@H](Cc1ccccc1)NC(=O)CNC(=O)[C@@H]1CCCN1C(=O)[C@@H]1CCCN1C(=O)[C@@H](N)CCCN=C(N)N)C(=O)O,–,·,·,·,·,·,·,·,·
